We go through eight compounds from PubChem BioAssay (Tox21).

A number with no mark means an inactive call. Inconclusive results are not listed. Active and inactive are the calls of the source. Unless noted, calls follow the shape of the full dose curve.

Assay [1] can be described thus: Nuclear factor erythroid 2-related factor 2/antioxidant responsive element (Nrf2/ARE) small molecule agonists: qHTS cell viability counter screen in human keratinocytes (AID 1919968; active = well fitted curve in the direction sought with a large enough effect in the repeat runs; an effect the other way counts as inactive or inconclusive; also: nearly all actives have a fitted effect of over 55% in size; also: potency is read from the fitted curve at half-maximal effect). In short, it runs like this:
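After a 5 h attachment period, ARE-reporter keratinocytes were dosed with compounds in DMSO and then cultured 23 h at 37 C. Cell viability came from CellTiter-Fluor signal read after a further 1 h.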
(Quantitative high-throughput screening tests each substance at several concentrations.)

The nature of assay [2]: Nuclear factor erythroid 2-related factor 2/antioxidant responsive element (Nrf2/ARE) small molecule agonists: luciferase reporter gene qHTS assay in human keratinocytes (AID 1919969; also: nearly all actives have a fitted effect of over 35% in size; also: potency is read from the fitted curve at half-maximal effect). (In general: In a reporter assay the amount or activity of a reporter protein is the signal.)
For assay [3], the target named is Gonadotropin-releasing hormone receptor (Homo sapiens) (UniProt P30968). The assay is described as follows: Human gonadotropin-releasing hormone receptor (GnRHR) small molecule agonists, calcium flux assay in GnRHR-HEK293 cells (AID 1920063). Also: nearly all actives have a fitted effect of over 35% in size. Also: potency is read from the fitted curve at half-maximal effect. The method, boiled down: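 We seeded human GnRHR-expressing HEK293 cells for 18 hours, loaded them with calcium dye for an hour at 37 C, added test compounds, and recorded fluorescence intensity kinetically for three minutes.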
On the technique in general: A change in cytosolic calcium serves as a functional read-out for many receptors and channels.

Assay [4] deals with KiSS-1 receptor (Homo sapiens) (UniProt Q969F8). Briefly: Human kisspeptin (KISS1R) small molecule agonists, calcium flux assay in KISS1R-HEK293 cells (AID 1920064; active = well fitted curve in the direction sought with a large enough effect in the repeat runs; an effect the other way counts as inactive or inconclusive). The method, boiled down:
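Kinetic calcium assay, 1 s sampling over 3 min at Ex/Em 480/540, in HEK293 cells engineered with human KISS1R; compounds delivered in DMSO after 1 h dye loading.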

Assay [5] can be described thus: G protein-coupled receptor (GPCR) small molecule agonists, calcium flux assay: HEK293 wild type cell line counter screen (AID 1920065). Also: potency is read from the fitted curve at half-maximal effect. In short, it runs like this: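 Calcium-sensitive dye, loaded 1 h at 37 C into cells cultured 18 h, reports compound-evoked calcium release as fluorescence (Ex/Em 480/540), measured over 3 min. Agonist mode; 15-point titrations, triplicate.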

A short description of assay [6]: p53 small molecule agonists, cell-based qHTS assay with human liver microsomes (AID 1963577).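 Also: p53 response element beta-lactamase reporter cells with liver microsomes plus NADPH.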 The method, boiled down: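 16 h, 37 C exposure of p53RE-bla cells to compounds with human liver microsomes and NADPH (0.5 mg/mL final each); detection via LiveBLAzer mixture, 2 h dark at room temperature.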
Assay [7] in a line: p53 small molecule agonists, cell-based qHTS assay with rat liver microsomes (AID 1963578). In short, it runs like this: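 With rat liver microsomes and NADPH present (0.5 mg/mL final each), p53RE-bla cells are treated with compound for 16 h at 37 C. LiveBLAzer detection mixture is then applied for 2 h at room temperature in the dark.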
A short description of assay [8]: p53 small molecule agonists, cell-based qHTS assay with rat liver microsomes: qHTS cell viability counter screen (AID 1963580). Also: nearly all actives have a fitted effect of over 45% in size. In short, it runs like this: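 Viability is assessed in parallel with the p53 reporter read: HCT-116 p53RE-bla cells receive compounds plus rat microsomes and NADPH (0.5 mg/mL final apiece), incubate 16 h at 37 C, and then CellTiter-Glo luminescence is recorded.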

Assay [9] in a line: p53 small molecule agonists, cell-based qHTS assay (AID 1963582; active = well fitted activation curve with a large enough effect in the signal ratio in the repeat runs, not every such curve was filed as active; the % refers to the signal ratio). The method, boiled down:
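In this cell-based concentration-response screen, a p53 response element drives beta-lactamase; cells received DMSO-borne compounds after 5 h culture and were incubated a further 16 h before FRET substrate development.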

Assay [10] has as its target 5-hydroxytryptamine receptor 2A (Homo sapiens) (UniProt P28223). The assay is described as follows: 5-hydroxytryptamine receptor 2A (HTR2A) small molecule agonists, cell-based qHTS assay (AID 1963587). Also: nearly all actives have a fitted effect of over 30% in size. Also: potency is read from the fitted curve at half-maximal effect. The method, boiled down:
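CHO cells stably expressing human HTR2A, plated 18 h, loaded with calcium dye 1 h at 37 C. Agonist mode: compounds added and intracellular calcium fluorescence recorded kinetically for 2 min at 1 sec intervals.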

Assay [11] addresses Muscarinic acetylcholine receptor M1 (Homo sapiens) (UniProt P11229). Briefly: Cholinergic receptor muscarinic 1 (CHRM1) small molecule antagonists, cell-based qHTS assay (AID 1963588). Also: nearly all actives have a fitted effect of over 40% in size. Also: potency is read from the fitted curve at half-maximal effect. The method, boiled down:
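CHRM1-CHO calcium-flux assay, antagonist mode. Cells were seeded 18 h, dye-loaded 1 h at 37 C and given compound for 5 min at RT, then acetylcholine was added at 50nM. FDSS fluorescence was read 3 min; 15 concentrations, three runs.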

The target is the same in assay [12]. The assay is described as follows: Cholinergic receptor muscarinic 1 (CHRM1) small molecule agonists, cell-based qHTS assay (AID 1963589). Also: nearly all actives have a fitted effect of over 35% in size. In short, it runs like this: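 Measures agonist-induced intracellular calcium rise. Stable human CHRM1 CHO line, 1 h dye load at 37 C, compounds from DMSO, kinetic fluorescence read.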
Assay [13] in a line: cAMP Responsive Elements (CRE) small molecule agonists, cell-based qHTS assay (AID 1963590). In short, it runs like this: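 A CRE-responsive beta-lactamase reporter in HEK 293T cells was used. Treatment ran 3 h at 37 C; detection used LiveBLAzer B/G FRET substrate for 2 h at room temperature.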
A short description of assay [14]: cAMP Responsive Elements (CRE) small molecule antagonists, cell-based qHTS assay (AID 1963591; active = well fitted inhibition curve with a large enough effect in the signal ratio in the repeat runs, not every such curve was filed as active; the % refers to the signal ratio). The method, boiled down:
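HEK293T cells carrying a CRE-driven beta-lactamase reporter receive compound and NKH477 (0.25 uM final) for 3 h. Fluorescence from LiveBLAzer B/G FRET substrate is read after 2 h at room temperature.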

Assay [15] concerns the target Beta-2 adrenergic receptor (Homo sapiens) (UniProt P07550). The assay is described as follows: Adrenergic beta2 receptor (ADRB2) small molecule antagonists, cell-based qHTS assay (AID 1963592). Also: nearly all actives have a fitted effect of over 50% in size. Also: potency is read from the fitted curve at half-maximal effect. As to activity change, negative = inhibition: series mostly up to about 92 µM. The method, boiled down:
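Cells (CHO, stable ADRB2 overexpression) incubated 18-20hr at 37C; compounds added from DMSO; agonist mix (1nM isoproterenol, 100uM IBMX, 25uM Ro-20-1724) added; 0.5hr RT; d2-cAMP and anti-cAMP-cryptate added; 1hr RT; 665/615 nm read.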

In assay [16] the target is D(2) dopamine receptor (Homo sapiens) (UniProt P14416). The assay is described as follows: Dopamine D2 receptor (DRD2) small molecule agonists, cell-based qHTS assay (AID 1963594). Also: nearly all actives have a fitted effect of over 35% in size. The method, boiled down: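 HEK293 cells stably expressing human DRD2, pre-treated with PDE inhibitor Ro20-1724 (0.1 mM final) and compound 10 min at room temperature, then stimulated with NKH477 (200nM […]) for 30 min. cAMP read by HTRF (665/620 nm).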

Assay [17] shares this target. Briefly: Dopamine D2 receptor (DRD2) small molecule antagonists, cell-based qHTS assay (AID 1963595; active = well fitted inhibition curve with a large enough effect in the signal ratio in the repeat runs, with a control signal flat; the % refers to the signal ratio). In short, it runs like this: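 Antagonism was scored as restored cAMP in HEK293-DRD2 cells. These cells were stimulated with 200 nM NKH477 and 12 nM quinpirole for 30 min at room temperature, in the presence of 0.1 mM Ro20-1724.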
Assay [18] can be described thus: p53 small molecule agonists, cell-based qHTS assay with human liver microsomes: qHTS cell viability counter screen (AID 1963579). Also: nearly all actives have a fitted effect of over 45% in size. Also: potency is read from the fitted curve at half-maximal effect. The method, boiled down:
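In this multiplexed counter screen, the reporter plates were subsequently treated with CellTiter-Glo so that cell viability, reflected by luminescence, could be recorded for p53RE-bla cells dosed 16 h with compounds under microsomal activation (HLM and NADPH).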

Assay [19] in a line: p53 small molecule agonists, cell-based qHTS assay: qHTS cell viability counter screen (AID 1963581). Also: nearly all actives have a fitted effect of over 45% in size. In short, it runs like this:
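Following 5 h attachment, HCT-116 p53RE-bla cells took up compound for 16 h at 37 C; the reporter was read with B/G FRET substrate (2 h RT), and viability then via CellTiter-Glo ATP luminescence.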

Assay [20] concerns the target 5-hydroxytryptamine receptor 2A (Homo sapiens) (UniProt P28223). Briefly: 5-hydroxytryptamine receptor 2A (HTR2A) small molecule antagonists, cell-based qHTS assay (AID 1963586). Also: nearly all actives have a fitted effect of over 45% in size. In short, it runs like this: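 Antagonist-mode intracellular calcium assay: DOI (4 nM) added after 5 min compound pre-incubation at room temperature to dye-loaded HTR2A-CHO cells. Fluorescence followed for 3 min, sampled every second.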
% is scaled to controls: 0 for no effect and ±100 for the full control effect.

KiSS-1 receptor (Homo sapiens), sequence (Q969F8 whole entry, looked up): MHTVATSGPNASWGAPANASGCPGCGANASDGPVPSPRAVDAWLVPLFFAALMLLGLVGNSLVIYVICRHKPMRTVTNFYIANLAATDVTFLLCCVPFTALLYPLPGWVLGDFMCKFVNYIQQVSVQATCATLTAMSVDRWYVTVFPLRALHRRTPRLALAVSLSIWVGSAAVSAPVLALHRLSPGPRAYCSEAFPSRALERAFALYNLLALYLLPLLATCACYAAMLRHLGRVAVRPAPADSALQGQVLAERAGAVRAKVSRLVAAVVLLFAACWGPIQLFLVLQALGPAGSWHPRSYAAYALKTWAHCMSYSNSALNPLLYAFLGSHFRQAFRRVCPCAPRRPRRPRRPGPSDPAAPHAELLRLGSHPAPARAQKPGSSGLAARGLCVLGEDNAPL
5-hydroxytryptamine receptor 2A (Homo sapiens), sequence (P28223 whole entry, looked up): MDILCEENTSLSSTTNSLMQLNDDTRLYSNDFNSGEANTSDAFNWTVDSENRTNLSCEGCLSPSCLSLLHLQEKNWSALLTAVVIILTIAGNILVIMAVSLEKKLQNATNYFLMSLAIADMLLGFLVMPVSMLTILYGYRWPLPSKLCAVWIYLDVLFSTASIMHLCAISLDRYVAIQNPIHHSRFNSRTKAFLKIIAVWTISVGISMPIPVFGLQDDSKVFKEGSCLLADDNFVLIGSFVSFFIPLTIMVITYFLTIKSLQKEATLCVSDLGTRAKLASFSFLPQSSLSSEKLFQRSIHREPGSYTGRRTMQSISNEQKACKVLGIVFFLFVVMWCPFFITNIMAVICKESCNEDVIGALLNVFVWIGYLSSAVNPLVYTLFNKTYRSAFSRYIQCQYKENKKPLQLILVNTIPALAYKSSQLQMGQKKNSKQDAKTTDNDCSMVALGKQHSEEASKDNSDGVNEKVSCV
Beta-2 adrenergic receptor (Homo sapiens), sequence (P07550 whole entry, looked up): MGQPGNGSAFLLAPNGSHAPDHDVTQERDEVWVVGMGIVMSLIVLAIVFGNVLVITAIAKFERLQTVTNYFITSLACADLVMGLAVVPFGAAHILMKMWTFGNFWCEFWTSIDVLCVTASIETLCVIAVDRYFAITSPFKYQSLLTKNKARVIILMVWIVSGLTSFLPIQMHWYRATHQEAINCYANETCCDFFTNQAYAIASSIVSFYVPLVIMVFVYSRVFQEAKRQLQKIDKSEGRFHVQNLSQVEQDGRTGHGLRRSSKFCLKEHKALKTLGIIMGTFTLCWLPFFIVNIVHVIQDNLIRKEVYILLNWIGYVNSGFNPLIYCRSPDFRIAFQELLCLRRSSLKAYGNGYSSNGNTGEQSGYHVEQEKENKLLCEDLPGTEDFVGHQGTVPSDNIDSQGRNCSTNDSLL
Gonadotropin-releasing hormone receptor (Homo sapiens), sequence (P30968 whole entry, looked up): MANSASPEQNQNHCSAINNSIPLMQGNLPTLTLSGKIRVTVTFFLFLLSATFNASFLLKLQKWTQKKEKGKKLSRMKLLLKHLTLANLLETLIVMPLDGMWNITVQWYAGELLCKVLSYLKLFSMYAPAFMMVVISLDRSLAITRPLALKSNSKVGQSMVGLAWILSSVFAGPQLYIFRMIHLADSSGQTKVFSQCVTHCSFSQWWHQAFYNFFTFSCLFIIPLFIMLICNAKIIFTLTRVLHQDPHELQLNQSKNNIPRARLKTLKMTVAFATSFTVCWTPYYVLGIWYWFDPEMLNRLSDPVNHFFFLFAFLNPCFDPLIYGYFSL
D(2) dopamine receptor (Homo sapiens), sequence (P14416 whole entry, looked up): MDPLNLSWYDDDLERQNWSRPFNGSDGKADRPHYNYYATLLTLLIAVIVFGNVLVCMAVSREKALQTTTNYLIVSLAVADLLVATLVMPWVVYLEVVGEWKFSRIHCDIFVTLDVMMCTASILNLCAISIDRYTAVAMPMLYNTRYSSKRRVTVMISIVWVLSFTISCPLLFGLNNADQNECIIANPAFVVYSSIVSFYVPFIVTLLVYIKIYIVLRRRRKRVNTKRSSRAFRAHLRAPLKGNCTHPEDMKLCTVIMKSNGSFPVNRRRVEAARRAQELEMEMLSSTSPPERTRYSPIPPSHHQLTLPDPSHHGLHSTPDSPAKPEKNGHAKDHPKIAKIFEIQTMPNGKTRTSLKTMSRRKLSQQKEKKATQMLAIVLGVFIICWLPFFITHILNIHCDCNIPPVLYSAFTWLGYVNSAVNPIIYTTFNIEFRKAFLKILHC
Muscarinic acetylcholine receptor M1 (Homo sapiens), sequence (P11229 whole entry, looked up): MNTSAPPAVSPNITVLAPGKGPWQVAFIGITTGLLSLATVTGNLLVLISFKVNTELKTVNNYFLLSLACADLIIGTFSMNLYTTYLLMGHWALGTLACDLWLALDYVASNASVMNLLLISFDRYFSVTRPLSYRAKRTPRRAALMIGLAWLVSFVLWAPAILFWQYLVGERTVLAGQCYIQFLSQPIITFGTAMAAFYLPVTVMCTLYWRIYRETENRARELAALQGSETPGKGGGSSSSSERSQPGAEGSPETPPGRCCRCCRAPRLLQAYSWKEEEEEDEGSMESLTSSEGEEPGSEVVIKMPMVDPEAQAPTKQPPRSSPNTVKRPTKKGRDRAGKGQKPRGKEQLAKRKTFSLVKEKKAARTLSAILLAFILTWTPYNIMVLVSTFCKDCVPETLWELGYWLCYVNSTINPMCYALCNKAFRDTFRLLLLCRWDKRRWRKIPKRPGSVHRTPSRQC

Take `Oc1ccc(Cc2ccc(O)cc2)cc1`: the Potency result in assay [1], in [2], in [3], in assay [4], in assay [5] and in assay [6] was “inactive” throughout. Further, the Potency result in [7], in assay [8], in assay [9], in [10], in assay [11] and in [12] was “inactive” throughout. The Potency result in assay [13], in [14], in assay [15], in [16] and in assay [17] was “inactive” each time.
As to `O=C(CCCN1CCC2(CC1)C(=O)NCN2c1ccccc1)c1ccc(F)cc1`, the Potency result in [1], in [2], in assay [4], in assay [5], in assay [6] and in assay [7] was “inactive” each time. The Potency result in [8], in assay [9], in assay [11], in assay [13], in assay [14] and in assay [16] was “inactive” throughout. The Potency in [3] is 6.01 µM (active); in assay [15], 1.5 µM (active).
Consider `N#Cc1c(-c2ccc(Cl)cc2)[nH]c(C(F)(F)F)c1Br`, for which the Potency is 10.9 µM (active) in [1], 9.69 µM (active) in [2], 2.45 µM (active) in assay [5] and 16.8 µM (active) in assay [11]. For the same compound, the Potency entry in assay [3], in assay [4], in [6], in assay [7], in [18] and in assay [10] was “inactive” in each case. The Potency entry in assay [12] and in assay [16] was “inactive” each time.
On to `NCC1(CC(=O)O)CCCCC1`, for which the Potency result in assay [1], in assay [2], in [3], in [4], in assay [5] and in assay [6] was “inactive” each time. The Potency entry in [7], in assay [8], in assay [19], in assay [9], in assay [13] and in assay [14] was “inactive” each time. The Potency entry in [15], in assay [16] and in assay [17] was “inactive” each time.
For the compound `CC(c1ccccc1)(c1ccc(O)cc1)c1ccc(O)cc1`, the Potency was 43.3 µM (active) in assay [1], 45.8 µM (active) in assay [18], 49 µM (active) in [10] and 61.1 µM (active) in [15]. Further, the Potency result in assay [2], in assay [3], in assay [4], in assay [5], in assay [6] and in [7] was “inactive” throughout. The Potency result in assay [19], in [20], in assay [11], in assay [12] and in [16] was “inactive” in each case.
Regarding `CCO/N=C(\CC)C1=C(O)CC(c2c(C)cc(C)cc2C)CC1=O` (centres undefined), the Potency result in assay [1], in [2], in [3], in assay [4], in assay [5] and in [6] was “inactive” each time. Moreover, the Potency entry in assay [7], in [8], in assay [20], in assay [10], in assay [12] and in [15] was “inactive” throughout.
On to `C=CC(=O)OCCCCOC(=O)C=C`, for which the Potency in [1] is 61.1 µM (active); in assay [2] it was 24.3 µM (active). Besides, the Potency entry in [3], in assay [4], in assay [5], in assay [6], in assay [7] and in [8] was “inactive” in each case. Further, the Potency entry in [19], in [9], in [20], in assay [10], in assay [11] and in assay [12] was “inactive” each time. The Potency entry in [15], in assay [16] and in [17] was “inactive” in each case.
For `CCCCCCCCCCCCN=C(N)N`, the results for the activity change, negative = cytotoxicity in assay [1], in assay [18] and in assay [19] were -1.49% [at 3.27 µM], -3.65% [at 2.33 µM] and 10.9% [at 2.33 µM], respectively. Further, in [2], the activity, positive = activation is -21.7% [at 3.27 µM]. Besides, the activity change in assay [3] is 1.72% [at 2.04 µM, hits give high values]. For the same compound, the activation in assay [4] is 1.8% [at 2.72 µM]; in assay [5], 0.159% [at 2.04 µM]; in assay [6], 0.2% [at 2.33 µM]; in [7] it was 0.708% [at 2.33 µM]; in [9], -3.75% [at 2.33 µM]; in assay [10] it was -1.31% [at 2.65 µM]. In addition, the activation in assay [13] was -0.694% [at 3.27 µM]; in assay [16], -4% [at 3.27 µM]. Besides, in [11], the activity, negative = inhibition was 8.27% [at 2.17 µM]. Also, the figures for the activity change, negative = inhibition in [14], in assay [15] and in assay [17] were 1.77% [at 3.27 µM], -9.86% [at 3.27 µM] and -0.313% [at 3.28 µM], respectively.
